# Laboratory results as given in the supplement of paper PMC10037445.
# Whole data set: some 2,900 compounds, median “NF-kB SEAP reporter activity, fold change vs agonist alone” near 0.99, cut for the highest 2% near 2.6. This is one part of a sample in which the highest values are shown more often than they occur.
# Legend:
# RAW-Dual [1] = experiment: NF-kB SEAP reporter activity, fold change vs agonist alone; cytotoxicity flag (confluency mask): not cytotoxic; higher = enhanced NF-kB activity
# Outline: (§1)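 Library stock was pin-tooled at 50 nL into 384-well plates of RAW-Dual macrophages (50,000 cells/well, DMEM), followed 1 h later by a PRR agonist, and the cells were kept at 37 °C, 5% CO2. Supernatant collected after 20 hours was read for IRF by QuantiLuc luminescence and for NF-κB by QuantiBlue absorbance at 620 nm. Reporter activity is fold change over agonist-alone wells, and a well counted as cytotoxic when its IncuCyte confluency was below 70% of agonist controls in both mask sets.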
# RAW-Dual [2] = experiment: NF-kB SEAP reporter activity, fold change vs agonist alone; higher = enhanced NF-kB activity; settings: library stock concentration (final ~1000-fold dilution): 10 mM
# Outline: as §1
# RAW-Dual [3] = experiment: NF-kB SEAP reporter activity, fold change vs agonist alone; cytotoxicity flag (confluency mask): cytotoxic (confluency <70% of control); higher = enhanced NF-kB activity
# Outline: as §1
# [4] = agonist: ODN 1826 (TLR9) 0.5 ug/mL
# [5] = agonist: Pam2CSK4 (TLR2/6) 0.1 ug/mL
# [6] = agonist: Pam3CSK4 (TLR2/1) 0.1 ug/mL
# [7] = cytotoxicity flag (confluency mask): not cytotoxic, agonist: Imiquimod (TLR7) […]
# [8] = cytotoxicity flag (confluency mask): not cytotoxic, agonist: MPLA (TLR4) […]
# [9] = cytotoxicity flag (confluency mask): cytotoxic (confluency <70% of control), agonist: Imiquimod (TLR7) […]
# [10] = cytotoxicity flag (confluency mask): cytotoxic (confluency <70% of control), agonist: MPLA (TLR4) […]
compound,measurement,setting,value
Cc1csc(-c2nc[nH]c2-c2ccc3ncsc3c2)n1.Cl (library stock concentration (final ~1000-fold dilution): 10 mM),NF-kB SEAP reporter activity,RAW-Dual [1]; agonist: LPS (TLR4) 0.1 ug/mL,2.26
same,NF-kB SEAP reporter activity,RAW-Dual [1]; [4],1.18
same,NF-kB SEAP reporter activity,RAW-Dual [1]; [5],1.24
same,NF-kB SEAP reporter activity,RAW-Dual [1]; [6],1.47
N#C/C(C(=O)c1ccc(Cl)cc1Cl)=C1\NC(=O)c2ccccc2N1 (library stock concentration (final ~1000-fold dilution): 10 mM),NF-kB SEAP reporter activity,RAW-Dual [1]; agonist: LPS (TLR4) 0.1 ug/mL,1.13
same,NF-kB SEAP reporter activity,RAW-Dual [1]; [4],0.982
same,NF-kB SEAP reporter activity,RAW-Dual [1]; [5],0.65
same,NF-kB SEAP reporter activity,RAW-Dual [1]; [6],0.693
Oc1ccc(-c2nc(-c3ccc(F)cc3)c(-c3ccncc3)[nH]2)cc1,NF-kB SEAP reporter activity,RAW-Dual [2]; [7],1.92
same,NF-kB SEAP reporter activity,RAW-Dual [2]; [8],1.84
CC1OC(OC2C(Oc3cc(O)c4c(c3)OC(c3ccc(O)cc3)CC4=O)OC(CO)C(O)C2O)C(O)C(O)C1O (stereo not given) (library stock concentration (final ~1000-fold dilution): 10 mM),NF-kB SEAP reporter activity,RAW-Dual [1]; agonist: LPS (TLR4) 0.1 ug/mL,0.935
same,NF-kB SEAP reporter activity,RAW-Dual [1]; [4],1.04
same,NF-kB SEAP reporter activity,RAW-Dual [1]; [5],1.17
same,NF-kB SEAP reporter activity,RAW-Dual [1]; [6],1.13
COc1ccc(C[C@@H]2c3cc(Oc4cc(C[C@@H]5c6cc(OC)c(OC)cc6CCN5C)ccc4O)c(OC)cc3CCN2C)cc1,NF-kB SEAP reporter activity,RAW-Dual [2]; [7],0.915
same,NF-kB SEAP reporter activity,RAW-Dual [2]; [8],1.09
COc1ccc(C[C@@H]2c3cc(Oc4cc(C[C@@H]5c6cc(OC)c(OC)cc6CCN5C)ccc4O)c(OC)cc3CCN2C)cc1 (library stock concentration (final ~1000-fold dilution): 10 mM),NF-kB SEAP reporter activity,RAW-Dual [1]; agonist: LPS (TLR4) 0.1 ug/mL,1.06
same,NF-kB SEAP reporter activity,RAW-Dual [1]; [4],0.182
same,NF-kB SEAP reporter activity,RAW-Dual [1]; [5],0.121
same,NF-kB SEAP reporter activity,RAW-Dual [1]; [6],0.622
Cc1csc(-c2nc[nH]c2-c2ccc3ncsc3c2)n1.Cl,NF-kB SEAP reporter activity,RAW-Dual [2]; [7],0.927
same,NF-kB SEAP reporter activity,RAW-Dual [2]; [8],1.34
CC(Oc1cc(-n2cnc3ccc(CN4CCN(C)CC4)cc32)sc1C(N)=O)c1ccccc1C(F)(F)F (stereo not given),NF-kB SEAP reporter activity,RAW-Dual [2]; [7],0.909
same,NF-kB SEAP reporter activity,RAW-Dual [2]; [8],0.993
N#C/C(C(=O)c1ccc(Cl)cc1Cl)=C1\NC(=O)c2ccccc2N1,NF-kB SEAP reporter activity,RAW-Dual [2]; [7],0.86
same,NF-kB SEAP reporter activity,RAW-Dual [2]; [8],1.11
CC(Oc1cc(-n2cnc3ccc(CN4CCN(C)CC4)cc32)sc1C(N)=O)c1ccccc1C(F)(F)F (stereo not given) (library stock concentration (final ~1000-fold dilution): 10 mM),NF-kB SEAP reporter activity,RAW-Dual [1]; agonist: LPS (TLR4) 0.1 ug/mL,1.15
same,NF-kB SEAP reporter activity,RAW-Dual [1]; [4],0.967
same,NF-kB SEAP reporter activity,RAW-Dual [1]; [5],0.97
same,NF-kB SEAP reporter activity,RAW-Dual [1]; [6],0.799
CC1OC(OC2C(Oc3cc(O)c4c(c3)OC(c3ccc(O)cc3)CC4=O)OC(CO)C(O)C2O)C(O)C(O)C1O (stereo not given),NF-kB SEAP reporter activity,RAW-Dual [2]; [7],0.993
same,NF-kB SEAP reporter activity,RAW-Dual [2]; [8],1.05
Oc1ccc(-c2nc(-c3ccc(F)cc3)c(-c3ccncc3)[nH]2)cc1 (library stock concentration (final ~1000-fold dilution): 10 mM),NF-kB SEAP reporter activity,RAW-Dual [1]; agonist: LPS (TLR4) 0.1 ug/mL,2.59
same,NF-kB SEAP reporter activity,RAW-Dual [1]; [4],0.851
same,NF-kB SEAP reporter activity,RAW-Dual [1]; [5],1.01
same,NF-kB SEAP reporter activity,RAW-Dual [1]; [6],1.2
COc1cc2nc(N3CCCN(C)CC3)nc(NC3CCN(Cc4ccccc4)CC3)c2cc1OC.Cl.Cl.Cl,NF-kB SEAP reporter activity,RAW-Dual [2]; [9],0.133
same,NF-kB SEAP reporter activity,RAW-Dual [2]; [10],0.247
COc1cc2nc(N3CCCN(C)CC3)nc(NC3CCN(Cc4ccccc4)CC3)c2cc1OC.Cl.Cl.Cl (library stock concentration (final ~1000-fold dilution): 10 mM),NF-kB SEAP reporter activity,RAW-Dual [3]; agonist: LPS (TLR4) 0.1 ug/mL,0.248
same,NF-kB SEAP reporter activity,RAW-Dual [3]; [4],0.189
same,NF-kB SEAP reporter activity,RAW-Dual [3]; [5],0.092
same,NF-kB SEAP reporter activity,RAW-Dual [3]; [6],0.13
CC(=O)OC1(C(C)=O)CCC2C3C=C(Cl)C4=CC(=O)CCC4(C)C3CCC21C (stereo not given),NF-kB SEAP reporter activity,RAW-Dual [2]; [7],1.28
same,NF-kB SEAP reporter activity,RAW-Dual [2]; [8],1.12
CC(=O)OC1(C(C)=O)CCC2C3C=C(Cl)C4=CC(=O)CCC4(C)C3CCC21C (stereo not given) (library stock concentration (final ~1000-fold dilution): 10 mM),NF-kB SEAP reporter activity,RAW-Dual [1]; agonist: LPS (TLR4) 0.1 ug/mL,1.21
same,NF-kB SEAP reporter activity,RAW-Dual [1]; [4],1.14
same,NF-kB SEAP reporter activity,RAW-Dual [1]; [5],1.08
same,NF-kB SEAP reporter activity,RAW-Dual [1]; [6],1.16
Cc1nc(Nc2cnn(C3CCNCC3)c2)nc2c1N(C)C(=O)c1cc3ccccc3cc1N2C,NF-kB SEAP reporter activity,RAW-Dual [2]; [9],1.56
same,NF-kB SEAP reporter activity,RAW-Dual [2]; [10],2.88
CN1c2ccccc2C(=O)Nc2cnc(Nc3ccc(N4CCC(O)CC4)cc3)nc21,NF-kB SEAP reporter activity,RAW-Dual [2]; [7],0.788
same,NF-kB SEAP reporter activity,RAW-Dual [2]; [8],1.02
Cc1nc(Nc2cnn(C3CCNCC3)c2)nc2c1N(C)C(=O)c1cc3ccccc3cc1N2C (library stock concentration (final ~1000-fold dilution): 10 mM),NF-kB SEAP reporter activity,RAW-Dual [3]; agonist: LPS (TLR4) 0.1 ug/mL,3.03
same,NF-kB SEAP reporter activity,RAW-Dual [3]; [4],0.387
same,NF-kB SEAP reporter activity,RAW-Dual [3]; [5],1.11
same,NF-kB SEAP reporter activity,RAW-Dual [3]; [6],2.25
CN1c2ccccc2C(=O)Nc2cnc(Nc3ccc(N4CCC(O)CC4)cc3)nc21 (library stock concentration (final ~1000-fold dilution): 10 mM),NF-kB SEAP reporter activity,RAW-Dual [1]; agonist: LPS (TLR4) 0.1 ug/mL,1.91
same,NF-kB SEAP reporter activity,RAW-Dual [1]; [4],1.18
same,NF-kB SEAP reporter activity,RAW-Dual [1]; [5],0.763
same,NF-kB SEAP reporter activity,RAW-Dual [1]; [6],0.946
Cc1ccc(Oc2ccnc3cc(-c4cnn(C5CCNCC5)c4)ccc23)cc1 (library stock concentration (final ~1000-fold dilution): 10 mM),NF-kB SEAP reporter activity,RAW-Dual [3]; agonist: LPS (TLR4) 0.1 ug/mL,0.433
same,NF-kB SEAP reporter activity,RAW-Dual [3]; [4],0.213
same,NF-kB SEAP reporter activity,RAW-Dual [3]; [5],0.181
same,NF-kB SEAP reporter activity,RAW-Dual [3]; [6],0.175
Cc1ccc(Oc2ccnc3cc(-c4cnn(C5CCNCC5)c4)ccc23)cc1,NF-kB SEAP reporter activity,RAW-Dual [2]; [9],0.526
same,NF-kB SEAP reporter activity,RAW-Dual [2]; [10],0.922
CC1CC(=O)c2c(ccc3c2C(=O)c2cccc(O)c2C3=O)C1 (stereo not given),NF-kB SEAP reporter activity,RAW-Dual [2]; [7],1.02
same,NF-kB SEAP reporter activity,RAW-Dual [2]; [8],1.26
CC1CC(=O)c2c(ccc3c2C(=O)c2cccc(O)c2C3=O)C1 (stereo not given) (library stock concentration (final ~1000-fold dilution): 10 mM),NF-kB SEAP reporter activity,RAW-Dual [1]; agonist: LPS (TLR4) 0.1 ug/mL,1.64
same,NF-kB SEAP reporter activity,RAW-Dual [1]; [4],1.14
same,NF-kB SEAP reporter activity,RAW-Dual [1]; [5],1.09
same,NF-kB SEAP reporter activity,RAW-Dual [1]; [6],0.991
CC(NC(=O)C(NC(=O)OCc1ccccc1)C(C)C)C(=O)NC(CC(=O)O)C(=O)CF (stereo not given) (library stock concentration (final ~1000-fold dilution): 10 mM),NF-kB SEAP reporter activity,RAW-Dual [1]; agonist: LPS (TLR4) 0.1 ug/mL,1.23
same,NF-kB SEAP reporter activity,RAW-Dual [1]; [4],0.939
same,NF-kB SEAP reporter activity,RAW-Dual [1]; [5],0.948
same,NF-kB SEAP reporter activity,RAW-Dual [1]; [6],1.03
CC(NC(=O)C(NC(=O)OCc1ccccc1)C(C)C)C(=O)NC(CC(=O)O)C(=O)CF (stereo not given),NF-kB SEAP reporter activity,RAW-Dual [2]; [7],0.964
same,NF-kB SEAP reporter activity,RAW-Dual [2]; [8],0.934
CCCC1CC(C(=O)NC(C(C)Cl)C2OC(SC)C(O)C(O)C2O)N(C)C1.Cl.O (stereo not given),NF-kB SEAP reporter activity,RAW-Dual [2]; [8],1.07
CCCC1CC(C(=O)NC(C(C)Cl)C2OC(SC)C(O)C(O)C2O)N(C)C1.Cl.O (stereo not given) (library stock concentration (final ~1000-fold dilution): 10 mM),NF-kB SEAP reporter activity,RAW-Dual [1]; agonist: LPS (TLR4) 0.1 ug/mL,1.29
same,NF-kB SEAP reporter activity,RAW-Dual [1]; [4],0.918
same,NF-kB SEAP reporter activity,RAW-Dual [1]; [5],0.831
same,NF-kB SEAP reporter activity,RAW-Dual [1]; [6],0.973
C/C(=N\NC(=O)c1cccc(S(=O)(=O)N2CCOCC2)c1)c1cc(Cl)ccc1O (library stock concentration (final ~1000-fold dilution): 10 mM),NF-kB SEAP reporter activity,RAW-Dual [1]; agonist: LPS (TLR4) 0.1 ug/mL,2.6
same,NF-kB SEAP reporter activity,RAW-Dual [1]; [4],1.9
same,NF-kB SEAP reporter activity,RAW-Dual [1]; [5],1.52
same,NF-kB SEAP reporter activity,RAW-Dual [1]; [6],2.48
C/C(=N\NC(=O)c1cccc(S(=O)(=O)N2CCOCC2)c1)c1cc(Cl)ccc1O,NF-kB SEAP reporter activity,RAW-Dual [2]; [7],1.53
same,NF-kB SEAP reporter activity,RAW-Dual [2]; [8],1.65
O=C(Nc1cccc(Br)c1)c1cccc(S(=O)(=O)N2CCCCCC2)c1 (library stock concentration (final ~1000-fold dilution): 10 mM),NF-kB SEAP reporter activity,RAW-Dual [1]; agonist: LPS (TLR4) 0.1 ug/mL,0.803
same,NF-kB SEAP reporter activity,RAW-Dual [1]; [4],1.79
same,NF-kB SEAP reporter activity,RAW-Dual [1]; [5],1.02
same,NF-kB SEAP reporter activity,RAW-Dual [1]; [6],0.939
O=C(Nc1cccc(Br)c1)c1cccc(S(=O)(=O)N2CCCCCC2)c1,NF-kB SEAP reporter activity,RAW-Dual [2]; [7],1.56
same,NF-kB SEAP reporter activity,RAW-Dual [2]; [8],1.26
